Most compounds without a hit are left out; they make up all but 7.9% or so of the library.
MCF10A rerep: inducers of DNA re-replication in MCF 10A breast cells; MCF 10A DNA re-replication, Hoechst nuclear intensity, 48 h; Potency, µM (titrated, usually from 46.1 µM), for the others: top-dose activity, positive = re-replication, most hits filed as activators; 350,000 compounds, 2.9% hits; AID 624296; also: % of control where 0% means no effect; nearly all actives have a fitted effect of over 50% in size
KB-V1 MDR tox: KB-V1 MDR subline cytotoxicity | 400,000 compounds, 3.4% hits | KB-V1 MDR cells viability, CellTiter-Glo, 72 h | AID 1347076 | Potency, µM (titrated, usually from 46.1 µM), most hits filed as cytotoxic; also: % is scaled to controls: 0 for no effect and ±100 for the full control effect; nearly all actives have a fitted effect of over 60% in size
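KB-V1 cells (P-gp-expressing MDR subline of KB-3-1) in phenol-red-free DMEM with 10% FBS were exposed to library compounds over a concentration series for 72 h at 37 degrees C. Viability read by CellTiter-Glo luminescence; concentration-effect curves fitted after normalization.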
HT1080 IDH1KD tx: kills HT-1080 cells with IDH1 knockdown. HT-1080 IDH1 knockdown viability, ATP luminescence, 48 h. Potency, µM (titrated, usually from 46.1 µM), inactives show at the highest dose activity, negative = toxicity, hits mostly cytotoxic. 360,000 compounds, 2% hits. AID 686971;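 also: 0% = DMSO wells and -100% = cell-free medium wells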
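% activity derives from luminescence (CellTiter-Glo), normalised to DMSO and no-cell wells. HT-1080-IDH1KD cells, 750/well, had 48 h compound exposure at 37 °C.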
KB-3-1 tox: kills parental KB-3-1 adenocarcinoma cells; KB-3-1 viability, CellTiter-Glo ATP luminescence, 72 h; Potency, µM (series often up to 46.1 µM), actives largely listed as cytotoxic; 400,000 compounds, 1.4% hits; also: % is scaled to controls: 0 for no effect and ±100 for the full control effect; nearly all actives have a fitted effect of over 60% in size
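Cytotoxicity in the drug-sensitive parental line KB-3-1 was scored as loss of CellTiter-Glo luminescence following 72 h incubation with compound. Values come from curve fitting of normalized concentration-response data.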
HT1080-NT tox: kills 2HG-producing HT-1080-NT fibrosarcoma cells; HT-1080-NT fibrosarcoma viability, CellTiter-Glo ATP luminescence, 48 h; 360,000 compounds, 1.6% hits; Potency, µM (series often up to 46.1 µM), inactives show top-dose activity, negative = less viability, usual class: cytotoxic;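 also: NT is the 2HG producing partner of a matched IDH1 knockdown line; 0% = DMSO-treated cells and -100% = media-only wells without cells; nearly all actives have a fitted effect of over 55% in size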
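Luminescent CellTiter-Glo readout after 48 hours of compound exposure at 37 degrees C defined viability of HT-1080-NT cells. Activity was normalized to DMSO wells and cell-free media wells; concentration-response curves were fitted and assigned curve classes.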
SW480 rerep: inducers of DNA re-replication in SW480 colon cancer cells; SW480 DNA re-replication, Hoechst DNA content imaging, 48 h; Potency, µM (top dose mostly 46.1 µM), for inactives: at the highest dose re-replication activation, usual class: activators; 340,000 compounds, 1.8% hits; also: % of control where 0% means no effect; nearly all actives have a fitted effect of over 55% in size
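Compounds, transferred as 23 nL by pin tool, were incubated with cells for 48 hr; DNA content per nucleus was then quantified by Hoechst staining and fluorescence plate imaging.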
* hit, by the source's call; i = inactive; ? = inconclusive; · = not tested or not shown. Calls follow the shape of the dose curve; as a rule, active = well fitted curve in the direction sought with a large enough effect; inconclusive = small, poorly fitted or top-dose-only effect, or another doubt; inactive = no such curve, though single readings can be large; an effect the other way counts as inactive or inconclusive. Potency is read from the fitted curve at half-maximal effect.

SMILES	MCF10A rerep	KB-V1 MDR tox	HT1080 IDH1KD tx	KB-3-1 tox	HT1080-NT tox	SW480 rerep
CCn1c2ccccc2c2cc(NC(=O)CSc3nnc(-c4cccc(C)c4)o3)ccc21	?	?	-2%	23µM*	-3%	?
Cc1csc(NC(=O)c2ccc(OCC3CCCO3)cc2)n1 (stereo not given)	-6%	13µM*	0%	i	-15%	-4%
Cc1ccccc1Cn1cc(NC(=O)CSc2nc3c(c(C(F)(F)F)n2)CCc2ccccc2-3)cn1	19%	i	6%	i	2%	17%
COc1ccc(OCCn2cc(C(=O)c3ccco3)c3ccccc32)cc1	·	?	·	i	·	·
O=C(NN=C1c2ccccc2-c2ccccc21)c1ccccn1	6%	5.2µM*	?	i	?	?
Cc1cc(C)c(NC(=O)C(C)n2nc(C)c3sc4ccccc4c3c2=O)c(C)c1 (stereo not given)	·	?	·	i	·	·
COc1ccc(N(Cc2ccccc2)C(=O)c2ccccc2[N+](=O)[O-])cc1	4%	15µM*	-5%	?	-10%	9%
CCc1nnc(NC(=O)c2cc3c(s2)CCCCC3)s1	0%	i	-9%	i	-7%	-9%
O=C(/C=C/c1ccccc1)c1ccccn1	18µM*	i	?	i	?	?
CCCn1c(NC(=O)c2ccccc2Br)nc2ccccc21	?	9.2µM*	?	?	-17%	25%
Cc1cccc(CCNC(=O)CN(c2ccc(C(C)C)cc2)S(=O)(=O)c2c(C)nn(C)c2C)c1	·	i	·	i	·	·
CCCCCCc1nc2ccccc2c(=O)n1NC(=O)c1c(O)c2c(n(CC(C)C)c1=O)CCCC2	22%	18µM*	-30%	21µM*	-13%	17%
CCC(C)N(C(=O)CSc1nc(-c2cccs2)nc2ccccc12)C1CCS(=O)(=O)C1 (stereo not given)	?	1.5µM*	?	i	-23%	?
Nc1ncnc2c1ncn2C1OC(CO)C(O)C1N (stereo not given)	?	i	0%	i	9%	?
NC(=O)Cn1c(=O)n(CCc2ccccc2)c(=O)c2c3c(sc21)CCCC3	-6%	4.1µM*	-3%	i	12%	?
Cn1c(=O)c2cc(S(=O)(=O)NCCC(=O)N3CC=C(c4ccccc4)CC3)ccc2n(C)c1=O	-12%	23µM*	-8%	i	2%	-1%
COc1ccc(-c2nc3ccc(C)cn3c2Cc2ccccc2)cc1OC	·	i	?	i	?	·
CC(=O)Nc1ccc(NC(=O)CSc2ncc(C(=O)Nc3ccccc3)c(=O)n2C)cc1	?	i	15µM*	?	?	-15%
O=C(CSc1n[nH]c(=O)n1C1CC1)Nc1ccccc1	13%	i	6%	i	2%	3%
COc1ccc(C2SCCN2C(=S)Nc2ccc(Cl)cc2)cc1 (stereo not given)	-2%	23µM*	-2%	?	-6%	4%
Cc1c([N+](=O)[O-])cnc2ccccc12	·	i	·	i	·	·
CN(Cc1ccccc1)C(=O)c1ccccc1NC(=O)C1CC1	-3%	i	10%	i	6%	4%
O=C(Nc1nc2c(s1)CCCC2)c1cc(-c2ccccc2)nc2ccccc12	8%	13µM*	-1%	i	9%	·
CN1CCN(CC(O)(c2ccc(Cl)cc2)c2ccc(Cl)cc2)CC1	-1%	i	21µM*	i	18µM*	28%
Clc1ccc(-c2noc(CSc3nnc(-c4ccncc4)n3-c3ccccc3)n2)cc1	?	2.6µM*	?	i	?	?
SMILES	MCF10A rerep	KB-V1 MDR tox	HT1080 IDH1KD tx	KB-3-1 tox	HT1080-NT tox	SW480 rerep
COc1ccccc1NC1=C(Cl)C(=O)N(c2ccccc2)C1=O	-3%	i	19%	i	7%	10µM*
CCc1ccc(NC(=O)Cn2nnc(C(=O)NCc3cccs3)c2N)cc1	-1%	i	-4%	i	-3%	-1%
COc1ccc(N2CCN(C(=O)c3cc(S(=O)(=O)N4CCCCCC4)cn3C)CC2)cc1	·	i	·	i	·	·
O=C(C/C=N\O)Nc1ccc(Oc2ccccc2)cc1	20%	i	-3%	i	-4%	17%
CCc1nc2ccc(C(=O)Nc3cccc(OCC(=O)N(C)C)c3)cn2c1N(CC)CCOC	·	i	?	i	28%	·
COC(=O)c1ccc(NC(=O)c2nc(S(=O)(=O)Cc3ccccc3F)ncc2Cl)cc1	·	i	·	?	·	·
COc1nc(-c2cccs2)cc(-c2ccc(C)cc2)c1C#N	?	11µM*	?	16µM*	?	4µM*
CCCCC(CC)Cn1c(N)c(C#N)c2nc3ccccc3nc21 (stereo not given)	4%	i	?	i	?	9.2µM*
Cn1c(CC(=O)NCCO)c(Sc2ccccc2)c2ccccc21	-13%	i	-16%	i	-17%	0%
COc1cccc(O)c1CN1CCC(C(=O)Nc2ccc(-c3cccc(C)c3)cc2)CC1	?	?	18µM*	18µM*	23µM*	?
CC(=NNC(=S)N1CCCCC1)c1ccccn1	·	?	?	?	-20%	·
COc1ccc(/C(C)=N\NS(C)(=O)=O)c(OC)c1	-6%	i	14%	i	18%	0.58µM*
COC(=O)[C@@]12C[C@@H](CC(=O)N3CCCC3)C(=O)N(Cc3cccc4ccccc34)C1=CCC(C)(C)C2	·	13µM*	-27%	?	?	·
Cn1c(=O)c2c(ncn2Cc2cccc(Cl)c2)n(C)c1=O	-5%	?	0%	?	?	5%
CC(C)N1CCc2c(sc(NC(=O)c3ccc(S(=O)(=O)N4CCc5ccccc54)cc3)c2C(N)=O)C1	?	?	21µM*	21µM*	?	3%
COc1cccc2cc(-c3csc(-c4ccc(Cl)cc4)n3)c(=O)oc12	·	i	·	i	·	·
O=C(NC1CCCC1)c1sc(=S)n2c1[nH]c(=O)c1ccccc12	?	?	-42%	12µM*	-2%	?
CC(NCC(=O)NCCc1ccc(S(N)(=O)=O)cc1)c1ccc(F)cc1 (stereo not given)	-5%	i	-2%	i	-2%	26µM*
O=C(CN1C(=O)COc2ccc(S(=O)(=O)N3CCCCCC3)cc21)N1CCN(c2ccc(F)cc2)CC1	·	i	·	i	·	·
CNC(=S)N(Cc1ccco1)Cc1cc2cc(OC)ccc2[nH]c1=O	-8%	?	-6%	i	-6%	-4%
CCCn1nnc(NC(=O)Cc2ccc(Cl)cc2)n1	8.2µM*	i	2%	?	6%	-2%

Compound activity as filed in PubChem.
